Screening results: PubChem, several laboratories
Sampled rows, rich in hits. Any-hit rate of the full collection: about 5.2%.
Vif imaging = HIV Vif self-association inhibitors, primary screen, imaging, HEK293T, single point | HEK293T cells, Vif self-association by quenched fluorescence, 24 h | inhibition, % at 7.49 µM | 0.35% of 340,000 active; in the data active = inhibition above about 50%, passing the limit was not always enough
SMARCA2 activ = SMARCA2 (BRM) function activators, primary screen, cell-based, luminescence, high throughput. MG213 cells, MMTV-luciferase reporter, dexamethasone, overnight. activation, % at 9.1 µM. 1% of 370,000 active; in the data active = activation above about 7.8%
esBAF inh = Bmi1 luciferase reporter increase in mESCs, primary screen, esBAF inhibitor project, mouse ES cells, Bmi1 luciferase knock-in, single point; 24 h; 100% = twice the neutral-well signal; reporter increase, % at 12.5 µM; 2% of 350,000 active; in the data active = activation above about 40%;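 also: a rise in the Bmi1 reporter signal indicates esBAF inhibition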
SKN-1 inh = suppressors of acrylamide-induced Pgst-4::GFP reporter in worms, primary screen, SKN-1 inhibitor project, whole organism, uHTS, GFP/RFP fluorescence ratio, strain VP596; C. elegans VP596 Pgst-4::GFP/RFP ratio, 24 h; inhibition, % at 21.8 µM; AID 624304, 2012; 0.49% of 360,000 active;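 active = interference check ratio from 0.5 to 1.5 plus GFP to RFP signal ratio inhibition reaching or exceeding a fixed threshold, cut at about 30% in these data, passing the limit was not always enough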
NadD block = inhibitors of S. aureus NadD, primary screen, biochemical, colorimetric, uHTS. purified NadD enzyme, colorimetric absorbance read-out. 0.78% of 360,000 active. Nicotinate-nucleotide adenylyltransferase NadD (Staphylococcus aureus N315). AID 602399, 2012. inhibition, % at 20 µM; in the data active = inhibition above about 26%
NR3A LBD binder = binders of NR3A ligand-binding domain, primary screen, biophysical, differential scanning fluorimetry, uHTS; NR3A LBD differential scanning fluorimetry, Tm shift; 0% = protein alone, 100% = glycine-bound protein; Tm shift relative to glycine control, % at 25 µM; 2.5% of 340,000 active; AID 1259313, 2017;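 active = melting temperature shift of at least 10% of the positive control shift, at one fixed dose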
Large screens that a line does not name were inactive; ! = not active in a repeat.

CN1C(=O)c2cc(NC(=O)Nc3ccc(Cl)cc3)ccc2OC[C@@H]2O[C@H](CC(=O)O)CC[C@@H]21	none (no result: Vif imaging, SMARCA2 activ, SKN-1 inh, NadD block, NR3A LBD binder)
Cc1ccc(S(=O)(=O)Nc2ccc3c(c2)C(=O)N([C@@H](C)CO)C[C@H](C)[C@@H](CN(C)Cc2ccc(C(=O)O)cc2)OCCCC[C@H](C)O3)cc1	none (no result: Vif imaging, SMARCA2 activ, SKN-1 inh, NadD block, NR3A LBD binder)
CCN(CC)c1ccc(/C=N/N2C(=O)c3ccccc3C2=O)cc1	none
O=C1OC2(CCCCC2)OC(=O)C1=CNc1ccc2c(c1)OCO2	esBAF inh 57
CC(C)=CCc1cc(-c2oc3cc(O)cc(O)c3c(=O)c2O)ccc1O	NR3A LBD binder 21
O=C(CC(=O)c1ccccc1)Nc1ccc([N+](=O)[O-])cc1	NR3A LBD binder 20
COc1cc(OC)c(C(=O)Nc2cccnc2)cc1OC	none
CCCc1[nH]n(-c2ccc([N+](=O)[O-])cc2)c(=O)c1C=NCCc1ccc(OC)c(OC)c1	none (no result: esBAF inh)
COCCNCC(=O)Nc1nc(C)cs1	Vif imaging 59 (no result: esBAF inh)
CO[C@@H]1CN(C)C(=O)c2cc(NC(=O)Nc3c(C)noc3C)ccc2OC[C@H](C)N(CCC(F)(F)F)C[C@H]1C	none (no result: Vif imaging, SMARCA2 activ, SKN-1 inh, NadD block, NR3A LBD binder)
COc1cc2c(cc1NC(=O)C1CCCO1)oc1ccccc12 (centres undefined)	esBAF inh 57
C[C@H]1CCCCO[C@H](CN(C)S(=O)(=O)c2ccc(F)cc2)[C@@H](C)CN([C@@H](C)CO)C(=O)c2cc(NS(=O)(=O)c3ccc(Cl)cc3)ccc2O1	none (no result: Vif imaging, SMARCA2 activ, SKN-1 inh, NadD block, NR3A LBD binder)
O=C(Nc1ccc(-c2nc3ccccc3[nH]2)cc1)c1ccco1	NR3A LBD binder 35 (no result: Vif imaging, SMARCA2 activ)
COc1cccc(N2CCN(c3ncccn3)CC2)c1	esBAF inh 43
CCC(=O)N(C)C[C@@H]1Oc2cc(C#CC3CC3)ccc2S(=O)(=O)N([C@H](C)CO)C[C@@H]1C	none (no result: Vif imaging, SMARCA2 activ, SKN-1 inh, NadD block, NR3A LBD binder)
COc1ccc(C(=O)N2C[C@@H]3[C@H](c4ccccc42)[C@@H](CO)N3C(=O)c2cccc(F)c2)cc1	none (no result: Vif imaging, SMARCA2 activ, SKN-1 inh, NadD block, NR3A LBD binder)
COc1ccccc1OCc1cc(C(=O)N2CC3C[C@@H]4CC2C[C@H](C3)C4)no1	esBAF inh 63
COc1ccc2o/c(=N\O)c(C(=O)Nc3ccc(C)cc3)cc2c1	NR3A LBD binder 16.2 (no result: esBAF inh)
N#CC(C#N)=Cc1cn(-c2ncc(C(F)(F)F)cc2Cl)c2ccccc12	none (no result: Vif imaging, esBAF inh)
CC1(C)CC(=O)C(C=NCC2CCNCC2)=C(O)C1	none (no result: Vif imaging)
C[C@@H]1CN([C@H](C)CO)C(=O)c2cccc(NS(C)(=O)=O)c2O[C@H]1CN(C)C(=O)Nc1cccc2ccccc12	none (no result: Vif imaging, SMARCA2 activ, SKN-1 inh, NadD block, NR3A LBD binder)
COCC(=O)Nc1ccc2c(c1)OC[C@@H](C)N(C(=O)c1ccncc1)C[C@@H](C)[C@H](OC)CN(C)C2=O	none (no result: Vif imaging, SMARCA2 activ, SKN-1 inh, NadD block, NR3A LBD binder)
Cc1ccc(S(=O)(=O)N(C)c2ccccc2)cc1	none
Cc1c(C(=O)OC2CCCC2)[nH]c2c1C(=O)CC(c1ccco1)C2 (centres undefined)	none
COc1ccc(Cc2nnc(SCC(=O)NC3CCCC3)o2)cc1	NR3A LBD binder 19
O=S(=O)(c1ccccc1)N(F)S(=O)(=O)c1ccccc1	Vif imaging 59
O=C(C1CC1)N1CC[C@@H]2[C@H]1c1cc(-c3cccc(F)c3)ccc1N[C@@H]2CO	none (no result: Vif imaging, SMARCA2 activ, SKN-1 inh, NadD block, NR3A LBD binder)
CC(=O)N(C)C[C@@H]1Oc2ncc(C3=CCCC3)cc2C(=O)N([C@H](C)CO)C[C@H]1C	none (no result: Vif imaging, SMARCA2 activ, SKN-1 inh, NadD block, NR3A LBD binder)
CCN(CC)c1ccc(/C=N/N2C(=O)c3ccccc3C2=O)c(O)c1	NR3A LBD binder 23.6 (no result: esBAF inh)
CN(C)c1ccc(Nc2ccc([N+](=O)[O-])cn2)cc1	esBAF inh 50
O=[N+]([O-])c1cc(-c2n[nH]c(-c3ccccc3)n2)cc([N+](=O)[O-])c1	NR3A LBD binder 27
O=C(Cn1c(=O)oc2cc(S(=O)(=O)N3CCCCC3)ccc21)N1CCc2ccccc21	Vif imaging 52.8
O=C(Nc1nc(-c2nc3ccccc3s2)cs1)C1CC1	none
CN(c1ccc(OCC(=O)OCC(=O)Nc2ccccc2F)cc1)S(=O)(=O)c1cccs1	none (no result: esBAF inh)
CN(C)c1ccc(C=c2c3ccccc3n3c2c2ccccc2[n+]3C)cc1	NadD block 54.1 (no result: esBAF inh)
COc1ccc(NC(=O)Cn2nnc(C(=O)Nc3ccccc3C)c2N)cc1	Vif imaging 53.4 (no result: esBAF inh)
O=C(OCc1nc2ccccc2s1)c1ccc(Br)s1	none
COCC1CCN(C(=O)c2ccc3nc(Cc4cccc(Cl)c4)oc3c2)CC1	none (no result: Vif imaging, NR3A LBD binder)
c1ccc(Cn2c[n+](Cc3ccccc3)c3ccccc32)cc1	SKN-1 inh 35
CCN1CCN(c2ccc(S(=O)(=O)N3CCCCC3)cc2NC(=O)/C=C/c2ccc(F)cc2)CC1	none
Cc1ccc(N=Cc2nc(-c3ccc(C)cc3)oc2O)cc1	none (no result: esBAF inh)
COc1cccc(COc2ccc3c(C)cc(=O)oc3c2)c1	esBAF inh 51.1
COc1ccc(CN2[C@@H]3CN(C(=O)Nc4ccc(F)cc4)c4ccccc4[C@@H]3[C@@H]2CO)cc1	none (no result: Vif imaging, SMARCA2 activ, SKN-1 inh, NadD block, NR3A LBD binder)
Cn1ncc(Cl)c1C(=O)Nc1ccc2c(c1)CCC2	esBAF inh 52
COc1cccc(S(=O)(=O)N2C[C@@H](O)COC[C@H]3O[C@H](CC(=O)Nc4ccccc4)CC[C@@H]32)c1	none (no result: Vif imaging, SMARCA2 activ, SKN-1 inh, NadD block, NR3A LBD binder)
CCOc1ccc(OCc2ccc(C(=O)N3CCCCC3)o2)cc1	none
O=C(NCC1CC1)c1ccc(-c2cn[nH]c2)c2ccoc12	SKN-1 inh 35 (no result: NR3A LBD binder)
Cc1cccc(N(C(=O)CCC(=O)Nc2ccccn2)C(C(=O)NC(C)C)c2ccc(F)cc2)c1 (centres undefined)	none
COC(=O)C1Cc2c([nH]c3ccccc23)CN1 (centres undefined)	none
Oc1ccc(-c2nc3ccc4ccccc4c3c3c2CCC3)cc1O	NadD block 39, NR3A LBD binder 13 (no result: esBAF inh)
CC(OC(=O)c1cccc(S(=O)(=O)Nc2cccc(C(F)(F)F)c2)c1)C(=O)Nc1ccc2c(c1)OCCO2 (centres undefined)	NR3A LBD binder 26 (no result: esBAF inh)
O=C(c1cc(-c2ccc(O)cc2)on1)N1CCN(c2ccccc2)CC1	NR3A LBD binder 11.6
COc1ccccc1CNC(=O)C[C@H]1C[C@H]2c3cc(NC(=O)CC4CC4)ccc3O[C@H]2[C@@H](CO)O1	none (no result: Vif imaging, SMARCA2 activ, SKN-1 inh, NadD block, NR3A LBD binder)
CCCn1cnc2cc(NCc3ccccn3)ccc21	none
O=C(NCC1CC1)NC(=O)c1c(F)cccc1Cl	Vif imaging 50.5
O=C(N[C@@H]1CC[C@@H](CCn2cc(C3(O)CCCC3)nn2)O[C@H]1CO)C1CCCCC1	none (no result: Vif imaging, SMARCA2 activ, SKN-1 inh, NadD block, NR3A LBD binder)
O=C(NNC(=O)c1ccc[nH]1)Nc1cc(Cl)cc(Cl)c1	Vif imaging 55
